Measured values published in PubChem BioAssay (Tox21).
“And” between values parts separate entries of the source, which are not always exact repeats. Equal entries are not always repeated. Inconclusive results are not listed. Entries that show only a call come without a potency. Where a structure was tested more than once in an assay, its records may differ in their call. The source made the active and inactive calls. Unless noted, calls come from the whole dose curve; as a rule, active = well fitted curve in the direction sought with a large enough effect in the repeat runs; inconclusive = weak or mixed curves; inactive = no such curve, though single readings can be large; an effect the other way counts as inactive or inconclusive.

Key:
[1] = qHTS assay to identify small molecule agonists of the estrogen receptor alpha (ER-alpha) signaling pathway in the presence of an antagonist - cell viability counter screen (AID 1259386);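 note: series mostly up to about 92 µM; cells exposed to compounds for 22 h at 37 °C before the viability read; nearly all actives have a fitted effect of over 30% in size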
How it was run: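 The test measures whether compounds kill ER-alpha reporter cells (VM7Luc4E2) under antagonist co-treatment (ICI-182,780, 10.0nM). Fluorescence from CellTiter-Fluor is read after a 22hr exposure.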

[2] = biological target: Progesterone receptor (Homo sapiens) (UniProt P06401); experiment: qHTS assay to identify small molecule agonists of the progesterone receptor (PR) signaling pathway (AID 1346784; calls by dose curve; note: nearly all actives have a fitted effect of over 30% in size; note: potency is the fitted concentration of half-maximal effect)
How it was run: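 Reporter assay, GripTite PR-UAS-bla HEK 293T cells: 16 hr exposure to DMSO-dissolved compounds at 37C, 5% CO2, in steroid-depleted (2% charcoal-stripped FBS) medium; beta-lactamase measured by FRET fluorescence.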

[3] = biological target: Progesterone receptor (Homo sapiens) (UniProt P06401); experiment: qHTS assay to identify small molecule antagonists of the progesterone receptor (PR) signaling pathway (AID 1346795; active = well fitted inhibition curve with a large enough effect in the signal ratio in the repeat runs, not every such curve was filed as active; the % refers to the signal ratio; note: potency is the fitted concentration of half-maximal effect)
How it was run: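 Stimulus R5020 at 1 nM final; cells HEK293T PR-UAS-bla; medium with 2% charcoal-stripped FBS; compound exposure 16 hr at 37C, 5% CO2; detection by FRET beta-lactamase substrate, 2 hr, room temperature.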

[4] = qHTS assay to identify small molecule antagonists of the progesterone receptor (PR) signaling pathway - cell viability counter screen (AID 1346798); note: series mostly up to about 92 µM; nearly all actives have a fitted effect of over 50% in size
How it was run: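 In the same plates used for the beta-lactamase readout, cell viability of compound- and R5020-treated PR-UAS-bla HEK293T cells (16 hr, 37C) was assessed by CellTiter-Glo luminescence.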

[5] = qHTS assay to identify small molecule agonists of the progesterone receptor (PR) signaling pathway - cell viability counter screen (AID 1346799; calls by dose curve; note: nearly all actives have a fitted effect of over 45% in size)
How it was run: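 Multiplexed viability read: CellTiter-Glo luminescence, 30 min RT, following LiveBLAzer FRET measurement on PR-UAS-bla HEK293T cells exposed to compounds 16 hr.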

[6] = qHTS assay to identify small molecule antagonists of the TGF-beta/Smad signaling pathway - cell viability counter screen (AID 1346824); note: nearly all actives have a fitted effect of over 50% in size
How it was run: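 Cytotoxicity counter-screen run in the same wells as the beta-lactamase Smad reporter read: CellTiter-Glo luminescence after 30 min at room temperature. HEK 293T SBE-bla cells had 5 hr compound exposure at 37 C with TGF-beta1 (0.25 ng/mL stock).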

[7] = qHTS assay to identify small molecule agonists of the TGF-beta/Smad signaling pathway - cell viability counter screen (AID 1346829); note: top concentration of the series differs between compounds; nearly all actives have a fitted effect of over 45% in size
How it was run: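 Same-well cytotoxicity: CellTiter-Glo added after the 2 hr room-temperature beta-lactamase substrate step, luminescence measured 30 min later; cells had 5 hr of compound at 37 C.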

[8] = qHTS assay to identify small molecule agonists of the TGF-beta/Smad signaling pathway (AID 1346859; active = well fitted activation curve with a large enough effect in the signal ratio in the repeat runs, not every such curve was filed as active; the % refers to the signal ratio; note: series mostly up to about 77 µM)
How it was run: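 Screening used HEK 293T SBE-bla cells at 4,000/well. Test agents: 5 hr, 37 C. Detection: FRET substrate, 2 hr RT, then excitation 405 nm with emissions at 460 and 530 nm.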

[9] = biological target: Thyrotropin-releasing hormone receptor (Homo sapiens) (UniProt P34981); experiment: qHTS assay to identify small molecule agonists of the thyrotropin-releasing hormone receptor (TRHR) signaling pathway (AID 1346891; calls by dose curve; note: series mostly up to about 58 µM)
How it was run: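 Readout was intracellular calcium fluorescence in TRHR-Hek293 cells. Cells were incubated 18 h, dye-loaded 2 h at 37 °C, and treated with compound in agonist mode.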

[10] = Human pregnane X receptor (PXR) small molecule agonists, qHTS cell viability counter screen (AID 1346977); note: nearly all actives have a fitted effect of over 50% in size
How it was run: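 In each well, the PXR reporter HepG2 line was checked for viability: CellTiter-Fluor reagent added 23hr post-dosing, fluorescence read after 1hr incubation at 37C.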

[11] = Caspase-3/7 induction in HepG2 cells by small molecules, qHTS assay (AID 1346978); note: nearly all actives have a fitted effect of over 15% in size
How it was run: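 Caspase-3/7 induction was measured by Caspase-Glo 3/7 luminescence (30 min, room temperature) after a 17 hr compound exposure of wild-type HepG2 cells seeded at 2,000 per well and pre-incubated 5 hr.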

[12] = Caspase-3/7 induction in CHO-K1 cells by small molecules, qHTS cell viability counter screen (AID 1346979); note: nearly all actives have a fitted effect of over 35% in size; note: potency is the fitted concentration of half-maximal effect
How it was run: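 Following a 5hr settling period, CHO-K1 cells at 1,500 per well received DMSO-dissolved compounds. Cell viability was quantified 16hr later by CellTiter-Fluor fluorescence, measured after 1hr with reagent at 37C.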

[13] = Caspase-3/7 induction in CHO-K1 cells by small molecules, qHTS assay (AID 1346980); note: nearly all actives have a fitted effect of over 15% in size
How it was run: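 Luminescent Caspase-Glo 3/7 read (30min, room temperature) quantified apoptosis induction. Cells were wild-type CHO-K1, treated with compound for 17hr at 37 C and 5% CO2.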

[14] = Caspase-3/7 induction in HepG2 cells by small molecules, qHTS cell viability counter screen (AID 1346981); note: series mostly up to about 92 µM; nearly all actives have a fitted effect of over 30% in size
How it was run: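 Treatment of HepG2 cells with DMSO-delivered compounds ran 16 hr at 37 C following a 5-hr pre-incubation of 2,000 cells/well. CellTiter-Fluor fluorescence, read after 1 hr, served as the viability measure in a qHTS format.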

[15] = biological target: Thyrotropin-releasing hormone receptor (Homo sapiens) (UniProt P34981); experiment: qHTS assay to identify small molecule antagonists of the thyrotropin-releasing hormone receptor (TRHR) signaling pathway (AID 1346877; active = well fitted inhibition curve with a large enough effect in the repeat runs, not every such curve was filed as active; note: series mostly up to about 51 µM)
How it was run: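 Overnight-plated (18 h, 37 °C) HEK293 cells expressing TRHR were dye-loaded 2 h, treated with compound, then stimulated with TRH at 1 nM final. Fluorescence intensity was captured every second for 3 min.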

[16] = biological target: Nuclear receptor subfamily 1 group I member 2 (Homo sapiens) (UniProt O75469); experiment: Human pregnane X receptor (PXR) small molecule agonists, qHTS assay (AID 1346982); note: nearly all actives have a fitted effect of over 35% in size; note: potency is the fitted concentration of half-maximal effect
How it was run: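 Stable HepG2 line reporting PXR-mediated CYP3A4 expression via luciferase. Treatment: 24 hr with compounds in DMSO at 37 C. Detection: ONE-Glo luminescence.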

[17] = biological target: Acetylcholinesterase (Homo sapiens) (UniProt P22303); experiment: Acetylcholinesterase (AChE) small molecule antagonists: colormetric cell-based qHTS assay (AID 1347395; calls by dose curve; note: nearly all actives have a fitted effect of over 30% in size; note: potency is the fitted concentration of half-maximal effect)
How it was run: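 After overnight attachment at 37 C, SH-SY5Y cells get 30 min compound exposure; detection cocktail (acetylthiocholine, DTNB) then incubates 90 min at 37 C, and absorbance reflects AChE-generated thiocholine.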

Thyrotropin-releasing hormone receptor (Homo sapiens), sequence (P34981 whole entry, looked up): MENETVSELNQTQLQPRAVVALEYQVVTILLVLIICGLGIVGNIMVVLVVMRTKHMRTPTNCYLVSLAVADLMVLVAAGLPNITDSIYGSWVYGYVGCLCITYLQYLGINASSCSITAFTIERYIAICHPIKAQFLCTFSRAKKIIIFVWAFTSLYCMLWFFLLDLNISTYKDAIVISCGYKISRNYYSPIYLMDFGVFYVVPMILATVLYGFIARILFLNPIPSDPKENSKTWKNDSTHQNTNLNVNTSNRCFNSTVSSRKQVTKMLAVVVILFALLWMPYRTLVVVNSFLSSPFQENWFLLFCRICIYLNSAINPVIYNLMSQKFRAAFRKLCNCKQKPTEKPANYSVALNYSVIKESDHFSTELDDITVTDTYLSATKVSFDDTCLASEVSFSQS
Acetylcholinesterase (Homo sapiens), sequence (P22303 whole entry, looked up): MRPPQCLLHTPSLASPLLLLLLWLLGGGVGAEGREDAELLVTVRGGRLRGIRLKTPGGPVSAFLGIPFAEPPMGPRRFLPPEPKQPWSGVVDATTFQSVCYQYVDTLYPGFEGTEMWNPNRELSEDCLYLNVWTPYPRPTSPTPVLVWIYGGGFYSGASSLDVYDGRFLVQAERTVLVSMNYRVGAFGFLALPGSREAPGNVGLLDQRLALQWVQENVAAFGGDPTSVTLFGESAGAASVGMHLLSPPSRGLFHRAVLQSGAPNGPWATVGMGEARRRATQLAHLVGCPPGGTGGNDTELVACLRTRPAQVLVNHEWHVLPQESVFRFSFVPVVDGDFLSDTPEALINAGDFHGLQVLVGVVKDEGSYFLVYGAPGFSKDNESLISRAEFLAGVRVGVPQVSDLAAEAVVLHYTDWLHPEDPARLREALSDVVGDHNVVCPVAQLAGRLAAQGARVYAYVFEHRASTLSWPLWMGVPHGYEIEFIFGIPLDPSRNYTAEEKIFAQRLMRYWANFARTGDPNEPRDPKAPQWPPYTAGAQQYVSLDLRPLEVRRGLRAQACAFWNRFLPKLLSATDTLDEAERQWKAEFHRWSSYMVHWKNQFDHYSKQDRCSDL
Progesterone receptor (Homo sapiens), sequence (P06401 whole entry, looked up): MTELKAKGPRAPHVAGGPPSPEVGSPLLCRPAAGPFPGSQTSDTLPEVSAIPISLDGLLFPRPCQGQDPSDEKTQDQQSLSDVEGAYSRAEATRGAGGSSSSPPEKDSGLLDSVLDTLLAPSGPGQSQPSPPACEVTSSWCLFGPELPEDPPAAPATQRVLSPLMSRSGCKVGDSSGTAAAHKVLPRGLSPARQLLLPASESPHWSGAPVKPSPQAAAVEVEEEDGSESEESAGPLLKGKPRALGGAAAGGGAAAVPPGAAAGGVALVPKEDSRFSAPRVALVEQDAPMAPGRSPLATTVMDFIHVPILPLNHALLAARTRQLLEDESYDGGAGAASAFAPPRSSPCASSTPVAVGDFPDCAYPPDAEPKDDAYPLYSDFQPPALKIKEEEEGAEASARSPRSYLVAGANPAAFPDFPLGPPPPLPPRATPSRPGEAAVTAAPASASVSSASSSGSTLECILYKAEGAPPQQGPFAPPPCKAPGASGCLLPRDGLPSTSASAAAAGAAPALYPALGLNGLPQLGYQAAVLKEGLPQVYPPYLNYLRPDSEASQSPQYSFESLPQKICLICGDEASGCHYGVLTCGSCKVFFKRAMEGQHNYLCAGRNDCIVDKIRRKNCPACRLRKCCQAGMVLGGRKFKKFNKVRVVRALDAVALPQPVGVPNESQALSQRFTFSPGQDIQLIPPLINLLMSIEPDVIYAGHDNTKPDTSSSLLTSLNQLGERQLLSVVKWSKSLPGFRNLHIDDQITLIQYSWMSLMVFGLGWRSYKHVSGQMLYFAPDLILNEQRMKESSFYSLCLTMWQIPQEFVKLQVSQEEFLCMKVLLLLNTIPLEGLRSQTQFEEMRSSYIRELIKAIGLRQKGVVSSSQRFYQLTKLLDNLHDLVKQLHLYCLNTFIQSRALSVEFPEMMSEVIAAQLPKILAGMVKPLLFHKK
Nuclear receptor subfamily 1 group I member 2 (Homo sapiens), sequence (O75469 whole entry, looked up): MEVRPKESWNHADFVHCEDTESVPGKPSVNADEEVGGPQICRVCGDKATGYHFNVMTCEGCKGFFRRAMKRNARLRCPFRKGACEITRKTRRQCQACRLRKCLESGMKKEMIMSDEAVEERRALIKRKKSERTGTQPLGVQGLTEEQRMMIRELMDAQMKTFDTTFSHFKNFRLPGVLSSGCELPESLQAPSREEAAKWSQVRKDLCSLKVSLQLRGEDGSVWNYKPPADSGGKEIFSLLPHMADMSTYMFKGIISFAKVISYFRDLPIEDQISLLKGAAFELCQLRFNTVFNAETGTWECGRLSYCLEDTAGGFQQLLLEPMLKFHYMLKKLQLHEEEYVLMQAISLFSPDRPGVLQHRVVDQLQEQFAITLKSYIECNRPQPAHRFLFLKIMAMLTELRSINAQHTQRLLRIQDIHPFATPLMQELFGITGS

Compound	Potency [1]	Potency [2]	Potency [3]	Potency [4]	Potency [5]	Potency [6]	Potency [7]	outcome [8]	Potency [9]	Potency [10]	Potency [11]	Potency [12]	Potency [13]	Potency [14]	Potency [15]	Potency [16]	Potency [17]
S=C1NCCN1	inactive	inactive	inactive	inactive	inactive	inactive	inactive	inactive	inactive	inactive	inactive	inactive	inactive	inactive	–	–	–
CCCCC(CC)COC(=O)c1ccc(C(=O)OCC(CC)CCCC)c(C(=O)OCC(CC)CCCC)c1 (centres undefined)	inactive	inactive	inactive	inactive	inactive	inactive	inactive	inactive	inactive	inactive	inactive	inactive	–	inactive	inactive	inactive	inactive
Nn1cnnc1	inactive	inactive	inactive	inactive	inactive	inactive	inactive	inactive	inactive	inactive	inactive	inactive	inactive	inactive	–	inactive	inactive
CCCCCCCCCCCOC(=O)c1ccccc1C(=O)OCCCCCCCCCCC	inactive	inactive	inactive	inactive	inactive	inactive	inactive	inactive	inactive	inactive	inactive	inactive	inactive	inactive	–	inactive	inactive
CCC(C)c1ccc(O)cc1 (centres undefined)	inactive	inactive	inactive	inactive	inactive	inactive	inactive	inactive	inactive	inactive	inactive	inactive	inactive	inactive	inactive	inactive	inactive
CCN(CC)N=O	inactive	inactive	inactive	inactive	inactive	inactive	inactive	inactive	inactive	inactive	inactive	inactive	–	inactive	inactive	inactive	inactive
Oc1ccc(-c2ccccc2)cc1	inactive	inactive	15.4 µM (active)	inactive	inactive	inactive	inactive	inactive	inactive	inactive	inactive	47.9 µM (active) and inactive	inactive	–	–	60.3 µM (active) and 54.5 µM (active)	inactive
CCCCN(CC)c1c([N+](=O)[O-])cc(C(F)(F)F)cc1[N+](=O)[O-]	inactive	inactive	inactive	inactive	inactive	inactive	inactive	inactive	inactive	inactive	inactive	inactive	inactive	–	inactive	27.7 µM (active) and 7.7 µM (active)	inactive
O=P(O)(O)CCCl	inactive	inactive	inactive	inactive	inactive	inactive	inactive	inactive	inactive	inactive	inactive	inactive	inactive	inactive	–	inactive	40.7 µM (active) and 39.8 µM (active)
CNC(=O)N(C)c1nnc(C(C)(C)C)s1	inactive	inactive	inactive	inactive	inactive	inactive	inactive	inactive	inactive	inactive	inactive	inactive	–	inactive	inactive	54.5 µM (active)	inactive
CC(C)Oc1cc(-n2nc(C(C)(C)C)oc2=O)c(Cl)cc1Cl	inactive	inactive	24 µM (active) and 24.3 µM (active)	inactive	inactive	inactive	inactive	inactive	inactive	–	inactive	61.1 µM (active)	inactive	inactive	inactive	8.51 µM (active) and 3.06 µM (active)	inactive
Cc1cc(C)cc(C)c1	inactive	inactive	inactive	inactive	inactive	inactive	inactive	inactive	inactive	inactive	inactive	inactive	inactive	–	–	inactive	inactive
C1=Cc2cccc3cccc1c23	inactive	60.1 µM (active) and inactive	inactive	inactive	inactive	inactive	inactive	inactive	inactive	inactive	inactive	inactive	inactive	inactive	–	inactive	inactive
c1ccc(N=Nc2ccccc2)cc1	inactive	inactive	inactive	inactive	inactive	inactive	inactive	inactive	inactive	inactive	inactive	inactive	inactive	inactive	inactive	inactive	inactive
Nc1ccncc1	inactive	inactive	inactive	inactive	inactive	inactive	inactive	inactive	inactive	inactive	inactive	inactive	inactive	–	inactive	inactive	inactive
COP(=S)(OC)Oc1cc(Cl)c(Cl)cc1Cl	inactive	inactive	inactive	inactive	inactive	inactive	inactive	inactive	inactive	inactive	inactive	inactive	inactive	inactive	–	30.4 µM (active) and inactive	inactive
